# Test results: the supplement of paper PMC4022240
# ± gives the standard deviation.
# T1: HaloTag-ATRX ADD domain (163-292)
# T1 chain: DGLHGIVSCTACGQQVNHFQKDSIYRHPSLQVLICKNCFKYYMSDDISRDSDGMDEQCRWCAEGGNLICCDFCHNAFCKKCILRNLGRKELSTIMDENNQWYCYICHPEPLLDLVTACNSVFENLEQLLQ
# B1: H3 5-17 Q T A R K Sph T G G K A P R (peptide)
# chain: QTARKSTGGKAPR
# B2: H3 11-23 T G G Kac A P R Kme2 Q L A T K (peptide)
# chain: TGGKAPRKQLATK
# B3: H3 5-17 Q T A R K S Tph G G Kac A P R (peptide)
# chain: QTARKSTGGKAPR
# B4: H3 11-23 T G G K A P R K Q L A T K (peptide)
# chain: TGGKAPRKQLATK
# B5: H3 11-23 T G G Kac A P R Kac Q L A T K (peptide)
# chain: TGGKAPRKQLATK
# Tests used:
# Test in all cases: peptide microarray binding signal (635 nm), min-max normalized on array (fraction of array maximum); higher = stronger binding
# [1] = target: T1, HaloTag-ATRX ADD domain (163-292)
# How it was run: (§1)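 An Axon GenePix 4000B scanned the arrays at 635 nm for signal and at 532 nm to catch misprints. Those arrays held histone 13-mer peptide–cellulose conjugates printed in triplicate on nitrocellulose with a Cy3 tracer, blocked overnight at 4°C and probed for 1 h at 4°C with biotin-labelled HaloTag reader fusions (10 nM to 1 μM) plus streptavidin-Alexa Fluor 647 or with rabbit histone antibodies (1:10,000 to 1:2,000) plus anti-rabbit Alexa 647. Each binding signal is a triplicate-spot mean intensity, scaled min-max within its library.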
# [2] = target: HaloTag-ING2 PHD (mouse Ing2 200-280)
# How it was run: as §1
# [3] = target: anti-H3K4me3 antibody ab8580
# How it was run: as §1
# [4] = target: anti-H3K9me3 antibody ab8898
# How it was run: as §1
# [5] = peptide region: H3 5-17, peptide modifications: H3S10ph, binder concentration: 1:2,000 dilution
# [6] = peptide region: H3 5-17, peptide modifications: H3S10ph, binder concentration: 1:10,000 dilution
# [7] = peptide region: H3 11-23, peptide modifications: H3K14ac H3K18me2, binder concentration: 1:2,000 dilution
# [8] = peptide region: H3 11-23, peptide modifications: H3K14ac H3K18me2, binder concentration: 1:10,000 dilution
# [9] = peptide region: H3 5-17, peptide modifications: H3T11ph H3K14ac, binder concentration: 1:2,000 dilution
# [10] = peptide region: H3 5-17, peptide modifications: H3T11ph H3K14ac, binder concentration: 1:10,000 dilution
# [11] = peptide region: H3 11-23, binder concentration: 1:2,000 dilution
# [12] = peptide region: H3 11-23, binder concentration: 1:10,000 dilution
# [13] = peptide region: H3 11-23, peptide modifications: H3K14ac H3K18ac, binder concentration: 1:2,000 dilution
# [14] = peptide region: H3 11-23, peptide modifications: H3K14ac H3K18ac, binder concentration: 1:10,000 dilution
binder,measurement,setting,value
B1,peptide microarray binding signal,"[1]; peptide region: H3 5-17, peptide modifications: H3S10ph, binder concentration: 50 nM",0.00589 ± 6.1e-05
same,peptide microarray binding signal,"[1]; peptide region: H3 5-17, peptide modifications: H3S10ph, binder concentration: 500 nM",0.0117 ± 0.0012
same,peptide microarray binding signal,"[2]; peptide region: H3 5-17, peptide modifications: H3S10ph, binder concentration: 10 nM",0.00955 ± 0.00078
same,peptide microarray binding signal,"[2]; peptide region: H3 5-17, peptide modifications: H3S10ph, binder concentration: 100 nM",0.0203 ± 0.002
same,peptide microarray binding signal,[3]; [5],0.00142 ± 0.0001
same,peptide microarray binding signal,[3]; [6],0.0024 ± 0.00015
same,peptide microarray binding signal,[4]; [5],0.000785 ± 1.3e-05
same,peptide microarray binding signal,[4]; [6],0.0011 ± 1.1e-05
B2,peptide microarray binding signal,"[1]; peptide region: H3 11-23, peptide modifications: H3K14ac H3K18me2, binder concentration: 50 nM",0.00727 ± 0.00061
same,peptide microarray binding signal,"[1]; peptide region: H3 11-23, peptide modifications: H3K14ac H3K18me2, binder concentration: 500 nM",0.0126 ± 0.00024
same,peptide microarray binding signal,"[2]; peptide region: H3 11-23, peptide modifications: H3K14ac H3K18me2, binder concentration: 10 nM",0.0171 ± 0.0046
same,peptide microarray binding signal,"[2]; peptide region: H3 11-23, peptide modifications: H3K14ac H3K18me2, binder concentration: 100 nM",0.031 ± 0.014
same,peptide microarray binding signal,[3]; [7],0.0176 ± 0.0051
same,peptide microarray binding signal,[3]; [8],0.0145 ± 0.0016
same,peptide microarray binding signal,[4]; [7],0.00399 ± 0.00012
same,peptide microarray binding signal,[4]; [8],0.00346 ± 0.0001
B3,peptide microarray binding signal,"[1]; peptide region: H3 5-17, peptide modifications: H3T11ph H3K14ac, binder concentration: 50 nM",0.00514 ± 0.00023
same,peptide microarray binding signal,"[1]; peptide region: H3 5-17, peptide modifications: H3T11ph H3K14ac, binder concentration: 500 nM",0.015 ± 0.0014
same,peptide microarray binding signal,"[2]; peptide region: H3 5-17, peptide modifications: H3T11ph H3K14ac, binder concentration: 10 nM",0.00597 ± 0.00044
same,peptide microarray binding signal,"[2]; peptide region: H3 5-17, peptide modifications: H3T11ph H3K14ac, binder concentration: 100 nM",0.0333 ± 0.0053
same,peptide microarray binding signal,[3]; [9],0.000868 ± 6.7e-05
same,peptide microarray binding signal,[3]; [10],0.000685 ± 1.9e-05
same,peptide microarray binding signal,[4]; [9],0.00394 ± 0.0008
same,peptide microarray binding signal,[4]; [10],0.00156 ± 3e-05
B4,peptide microarray binding signal,"[1]; peptide region: H3 11-23, binder concentration: 50 nM",0.00481 ± 0.00041
same,peptide microarray binding signal,"[1]; peptide region: H3 11-23, binder concentration: 500 nM",0.0154 ± 0.0015
same,peptide microarray binding signal,"[2]; peptide region: H3 11-23, binder concentration: 10 nM",0.00615 ± 0.00031
same,peptide microarray binding signal,"[2]; peptide region: H3 11-23, binder concentration: 100 nM",0.0175 ± 0.0019
same,peptide microarray binding signal,[3]; [11],0.000849 ± 5.7e-05
same,peptide microarray binding signal,[3]; [12],0.00097 ± 0.00013
same,peptide microarray binding signal,[4]; [11],0.00172 ± 0.00025
same,peptide microarray binding signal,[4]; [12],0.00138 ± 0.00011
B5,peptide microarray binding signal,"[1]; peptide region: H3 11-23, peptide modifications: H3K14ac H3K18ac, binder concentration: 50 nM",0.00511 ± 0.00036
same,peptide microarray binding signal,"[1]; peptide region: H3 11-23, peptide modifications: H3K14ac H3K18ac, binder concentration: 500 nM",0.013 ± 0.00068
same,peptide microarray binding signal,"[2]; peptide region: H3 11-23, peptide modifications: H3K14ac H3K18ac, binder concentration: 10 nM",0.00913 ± 0.0004
same,peptide microarray binding signal,"[2]; peptide region: H3 11-23, peptide modifications: H3K14ac H3K18ac, binder concentration: 100 nM",0.0128 ± 0.00072
same,peptide microarray binding signal,[3]; [13],0.00445 ± 0.00038
same,peptide microarray binding signal,[3]; [14],0.00896 ± 0.0029
same,peptide microarray binding signal,[4]; [13],0.00139 ± 6.5e-05
same,peptide microarray binding signal,[4]; [14],0.00115 ± 2e-05
